Experimental data as given in paper PMC4552634, “A New Set of Chemical Starting Points with Plasmodium falciparum Transmission-Blocking Potential for Antimalarial Drug Discovery” (PLoS ONE, 2015).
In all, about 13,000 compounds went through this assay and about 3,200 (25%) showed an effect of 50% or more. This is one part of the list.

Tested on: P. falciparum stage V gametocytes
Design: BacTiter-Glo ATP luminescence viability of purified stage V gametocytes in 384-well plates, per cent inhibition versus DMSO
Details: 48 h, 5 µM; inhibitor

Compound	% Inhibition [%]
CN1CCN(c2ccc(Nc3c(C(N)=O)cnc4cc(-c5ccoc5)ccc34)cc2C(F)(F)F)CC1.Cl [TCMDC-135443]	2.768
Nc1nc(N)c2cc(NC(=O)c3ccc(Cl)c(Cl)c3)ccc2n1 [TCMDC-141982]	63.61
CN1CCCc2cc(NC(=O)C=Cc3ccc(-c4ccc(F)cc4F)o3)ccc2C1 [TCMDC-134051]	105.5
CCCc1cn2c3c(cc(C(=O)N[C@@H](Cc4ccccc4)[C@H](O)CNC4CCCCC4)cc13)N(C)S(=O)(=O)CC2 [TCMDC-135771]	15.59
CCCN1CCN(c2ccccc2NS(=O)(=O)c2ccc(C(=O)Nc3ccc(Cl)cc3)cc2)CC1 [TCMDC-136350]	1.888
NCC(=O)NC12CC3CC(CC(C3)C1)C2 [TCMDC-131419]	-2.875
Fc1ccc(CNc2ccc3ncc(-c4cccnc4)n3n2)cc1 [TCMDC-136674]	19.94
O=C(Nc1ccc(F)c(F)c1)c1ccc(CN2CCCN(Cc3cccc(F)c3)CC2)cc1 [TCMDC-136389]	9.307
CC(Sc1n[nH]c(-c2ccccc2Br)n1)C(=O)Nc1ccc(F)cc1 (stereo not drawn) [TCMDC-125115]	-62.46
CCCn1c(Sc2ccc(C#N)c([N+](=O)[O-])c2)nnc1-c1ccc(N(C)C)cc1 [TCMDC-135610]	57.06
O=C(/C=C/C=C/c1ccccc1)NCCCCCN1CCC(c2c[nH]c3ccccc23)CC1 [TCMDC-139216]	106.6
CCCN(Cc1ccc(OCC)cc1)Cc1cc(=O)c2cc(Cl)ccc2[nH]1 [TCMDC-124740]	40.3
CCCCC1(NC(=O)[C@@H](Nc2ccc(C#N)c3ccccc23)C2CCCCC2)CCCCC1 [TCMDC-136636]	-65.73
Cc1[nH]c(C)c(-c2ccc(-c3ccc(OC(F)(F)F)cc3)nc2)c(=O)c1Cl [TCMDC-135677]	60.39
OC(Cn1ccnc1)(c1ccc(Cl)cc1Cl)C1CCCCC1 (stereo not drawn) [TCMDC-132084]	-1.887
OCC1CCN(Cc2ccc(-c3cccc(-c4nc5ccc(F)cc5[nH]4)c3)cc2)CC1 [TCMDC-133121]	70.65
Cc1cc(N[C@@H](CC(C)C)C(=O)Nc2ccccc2)nc(Nc2ccccc2)n1 [TCMDC-134743]	-20.12
c1cc(CNCCN2CCNCC2)cc(-c2ccc(-c3nc4ccccc4[nH]3)cc2)c1 [TCMDC-132861]	85.05
COc1ccc(OCC(=O)Nc2cc(-c3nc4ccccc4[nH]3)ccc2Cl)cc1 [TCMDC-125425]	-8.801
CCCc1cc(Cc2cnc(N)nc2N)c2cccnc2c1OC [TCMDC-138034]	13.25
Cc1cc(-c2cccc3c(C(=O)N4CCc5cc6nccc(N7CCN8CCC[C@H]8C7)c6cc54)cccc23)cc(C)n1 [TCMDC-139793]	31.07

Compound	% Inhibition [%]
CCCNCc1ccc(-c2ccc(CN(CCOC)C(=O)COc3ccccc3Cl)cc2)nc1 [TCMDC-141541]	51.3
CN1C(=C2SC(=Nc3ccc4ncccc4c3)N(Cc3ccccc3)C2=O)Sc2ccc(Cl)cc21 [TCMDC-124118]	3.008
CCCCCCCSc1ccc(CC(C)NCC(O)c2cccc(Cl)c2)cc1 (stereo not drawn) [TCMDC-131493]	21.35
Nc1nc2c(cnn2CCCCCCCP(=O)(O)O)c(=O)[nH]1 [TCMDC-137339]	21.15
CC(C)N1CCN(C(CN2CCN(CCCOc3cccc(-c4ccccc4)c3)CC2)c2ccc(F)cc2)CC1 (stereo not drawn) [TCMDC-135498]	62.15
CN1CCN(CCCNCc2cccc(-c3ccc(CNCCc4ccccc4)cc3)c2)CC1 [TCMDC-140643]	103.5
CCCCCCCCNCc1c(O)ccc2ccccc12 [TCMDC-137606]	26.15
O=C(NCCNc1ccnc(NCc2ccc(F)cc2)n1)c1cc2ccccc2s1 [TCMDC-133646]	-28.02
O=c1cc(NCCCNCc2cc(Br)ccc2F)[nH]c2ccccc12 [TCMDC-139424]	-33.84
c1ccc(CNc2nc(NCCc3cnc[nH]3)nc(NCc3cccc4ccccc34)n2)cc1 [TCMDC-139737]	1.176
Cn1cccc1C(=O)C(=O)Nc1cccc(-c2ccc(-c3nc4ccc(C(F)(F)F)cc4[nH]3)cc2)c1 [TCMDC-136910]	0.09328
CC(C)COc1ccc(Cl)cc1Cc1nc(-c2nc3c(CN4CCN(C)CC4)cccc3[nH]2)cs1 [TCMDC-132173]	82.6
CCCCC(=O)Nc1cc(=O)[nH]c2nc(-c3ccc(Cl)cc3)nn12 [TCMDC-125002]	1.203
CC1(C)N=C(N)N=C(N)N1OCc1cc(Cl)c(CON2C(N)=NC(N)=NC2(C)C)cc1Cl [TCMDC-131624]	88.84
CCN(CCCN1CCCCC1)c1cc(C)nc(Nc2ccc(Cl)c(C(F)(F)F)c2)n1 [TCMDC-132439]	56.88
CCN1CCN(c2cc(C)c3cc(NC(=O)c4ccc(OC)c(OC)c4)ccc3n2)CC1 [TCMDC-123598]	74.46
CS(=O)(=O)N1CC2(CCN(CCC(NC(=O)Nc3ccccc3)c3ccc(Cl)c(Cl)c3)CC2)c2ccccc21 (stereo not drawn) [TCMDC-141766]	12.26
O=C(Cc1cccc(Cl)c1)Nc1ccc(N2CCC(NCc3ccc4ncccc4c3)CC2)cc1 [TCMDC-124660]	24.81
c1cc(CNc2ncc(-c3ccsc3)c(-c3nccs3)n2)ccn1 [TCMDC-125371]	35.87
CC[C@H]1CN2CC[C@@H]1C[C@H]2[C@H](O)c1cc(-c2cc(Cl)cc(Cl)c2)nc2ccc(OC)cc12 [TCMDC-141351]	45.7
COCCOc1ccc(Nc2nccc(-c3c(-c4cccc(NC(=O)c5c(F)cccc5F)c4)nn4ccccc34)n2)cc1Cl [TCMDC-135955]	-12.66
